Hits are enriched below; roughly 1.8% of the tested compounds scored in any of these assays.
Tb PFK inh: qHTS Assay to Find Inhibitors of T. brucei phosphofructokinase; ATP-dependent 6-phosphofructokinase (Trypanosoma brucei brucei), O15648; T. brucei PFK, ADP-Glo luminescence; Potency, µM (doses to about 57.5 µM), hits mostly inhibitors; actives 0.17% (n = 330,000); further: nearly all actives have a fitted effect of over 60% in size
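PFK 1.25 nM, F6P 0.5 mM, ATP 0.1 mM, 0.1 M TEA pH 8.0, 5 mM MgCl2, 0.01% Tween20, 0.1% BSA; 45 min RT. ADP-Glo readout. qHTS titration up to 57 uM; curves fitted, compounds curve-classed.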
HEK293 tox: qHTS of GLP-1 Receptor Inverse Agonists: Cytotox Screen; HEK293 cAMP-luciferase reporter cells, luminescence, 24 h; Potency, µM (doses to about 38.3 µM), actives largely listed as inhibitors; actives 0.13% (n = 410,000); AID 624418, 2012;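 further: loss of luciferase light is scored as toxicity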
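Quantitative HTS format, 1536 wells, 200 cells/uL seeded. Compounds: 23 nL, 24 h, 37 °C. Detection: luciferase reagent, luminescence at 12 min RT; decreased signal taken as cytotoxic.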
Tb PGK inh: qHTS Assay to Find Inhibitors of Phosphoglycerate Kinase | PGK/GAPDH coupled, Kinase-Glo luminescence, 60 min | Potency, µM (titrated, usually from 57.5 µM), usual class: inhibitors | actives 0.043% (n = 380,000); further: nearly all actives have a fitted effect of over 60% in size
Target sequence (P07378 whole entry, looked up): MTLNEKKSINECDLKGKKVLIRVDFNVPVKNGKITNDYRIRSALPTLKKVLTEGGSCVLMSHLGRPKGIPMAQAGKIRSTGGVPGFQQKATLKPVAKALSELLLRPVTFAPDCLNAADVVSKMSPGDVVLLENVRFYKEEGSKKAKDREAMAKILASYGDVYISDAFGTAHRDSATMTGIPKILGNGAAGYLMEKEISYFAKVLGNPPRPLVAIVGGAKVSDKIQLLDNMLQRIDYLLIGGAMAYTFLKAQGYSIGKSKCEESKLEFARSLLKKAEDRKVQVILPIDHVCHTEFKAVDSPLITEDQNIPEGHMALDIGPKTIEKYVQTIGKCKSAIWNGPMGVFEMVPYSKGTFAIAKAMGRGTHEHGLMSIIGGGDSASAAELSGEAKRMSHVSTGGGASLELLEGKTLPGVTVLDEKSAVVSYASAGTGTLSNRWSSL
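Recombinant glycosomal PGK reaction used 1,3-bisphosphoglycerate generated in-well by GAPDH (100nM final) in 100mM TEA pH 7.6, 5mM MgCl2, 0.01% Tween-20. After 60 minutes at room temperature, ATP was read by Kinase-Glo Plus luminescence end-point.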
Pin1 inhibitor: qHTS Assay to Find Inhibitors of Pin1; actives 0.009% (n = 390,000); Potency, µM (series often up to 115 µM), hits mostly inhibitors; AID 504891, 2011; Pin1 FP peptide displacement, HiFluor488, 10 min; Peptidyl-prolyl cis-trans isomerase NIMA-interacting 1 (Homo sapiens), Q13526; active means well fitted inhibition curve with a large enough effect in the polarisation, with a control signal flat, not every such curve was filed as active; inconclusive means small, poorly fitted or top-dose-only effect, or effect the other way, or a change in a side signal; inactive means no such curve, though single readings can be large or run the other way; the % refers to the polarisation
GLP1R ag: qHTS of GLP-1 Receptor Agonists; AID 624172, 2012; actives 0.007% (n = 380,000); Potency, µM (titrated, usually from 45.6 µM), most hits filed as activators; HEK293 GLP-1R CRE-luciferase, luminescence, 4-6 h; cells express a hypersensitive GLP-1R form; Glucagon-like peptide 1 receptor (Homo sapiens), P43220
GLP1R inv ag: qHTS of GLP-1 Receptor Inverse Agonists (Inhibition Mode); Glucagon-like peptide 1 receptor (Homo sapiens), P43220; HEK293 GLP-1R CRE-luciferase, luminescence, 24 h; GLP-1R form is constitutively active; Potency, µM (highest dose often 38.3 µM), hits mostly inhibitors; actives 1.6% (n = 410,000); AID 624417, 2012; further: nearly all actives have a fitted effect of over 55% in size
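Assay principle: reduced luminescence from a cAMP-responsive reporter in HEK293 cells co-expressing a constitutively active GLP-1R. Conditions: 24 hr compound incubation, 37 deg C, 5% CO2.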
Large screens that a line does not name were inactive. Unless noted, the call rests on the fitted dose curve; in most records, active means well fitted curve in the direction sought with a large enough effect; inconclusive means small, poorly fitted or top-dose-only effect, or another doubt; inactive means no such curve, though single readings can be large; an effect the other way counts as inactive or inconclusive.

O=C(/C=C/c1ccc(OCc2cccc(Cl)c2)cc1)N1CCOCC1	GLP1R inv ag 6.31µM
CC(C)(C)NCC(O)CON=C1c2ccccc2-c2ccccc21 (stereo not given)	HEK293 tox inconclusive, GLP1R inv ag 3.98µM
Cc1cc(NC(=O)CN(C)S(=O)(=O)c2ccc3c(c2)CCCC(=O)N3)ccc1Br	GLP1R inv ag inconclusive (no result: Tb PFK inh)
Nc1ncc(Br)cc1S(=O)(=O)NCCC(=O)NCCc1ccccc1	GLP1R inv ag inconclusive
COc1cc(NC(=O)C(CC(C)C)N2Cc3ccccc3C2=O)cc(OC)c1 (stereo not given)	none (no result: Tb PFK inh, GLP1R ag)
Cc1c(C)n(CCCN(C)C)c2ncnc(Nc3ccccc3)c12	GLP1R inv ag inconclusive
Cc1nc(N)nc(N)c1-c1ccc(Cl)c(Cl)c1	GLP1R inv ag inconclusive (no result: Tb PFK inh)
C1CCCCCC(NCCN2CCNCC2)CCCCC1	HEK293 tox 11.2µM, GLP1R inv ag 6.31µM
CCN(CC)CCNC(=O)c1ccc(-n2c(-c3ccccc3)cc3c2CCCC3)cc1	none (no result: Tb PFK inh, GLP1R ag)
COc1ccccc1/C=C/C(=O)c1cc(Br)ccc1OC(=O)c1ccco1	HEK293 tox inconclusive, GLP1R inv ag 5µM (no result: Tb PFK inh)
C(/C=C/c1ccccc1)=N/N1CCN(c2ccccc2)CC1	none
CCN(CC)S(=O)(=O)c1cccc(NC(=O)CNC2CCCCCC2)c1	GLP1R inv ag 7.94µM
Cc1cccc(C(=O)OCC(=O)c2c(N)n(CC(C)C)c(=O)n(C)c2=O)c1O	GLP1R inv ag 10µM
COc1ccc(-c2nc(NC(=O)c3ccco3)sc2C)cc1	GLP1R inv ag inconclusive (no result: Tb PFK inh, Pin1 inhibitor)
N#CC1(c2ccccc2)CCN(S(=O)(=O)c2ccc(OC(F)(F)F)cc2)CC1	GLP1R inv ag 10µM
CC(C)(C)c1cc(Cl)ccc1OCCn1ccnc1	Pin1 inhibitor inconclusive, GLP1R inv ag inconclusive
CCN(CC)CCN(C(=O)c1ccc2c(c1)OCCO2)c1nc2cc(C)cc(C)c2s1	GLP1R inv ag 11µM
CCOC(=O)c1c(C)c(-c2ccccc2)n(CC(=O)NCCc2ccc(C)cc2)c1C	none (no result: Tb PFK inh)
CC(C)(C)N(Cc1ccccc1)C(=O)c1ccc(Br)o1	none
COc1cccc(CN(C)C(=O)C(Cc2ccccc2)NC(=O)c2ccccc2)c1OC (stereo not given)	GLP1R inv ag 8.9µM
CCN(CC)CCCNC(=O)c1cc(-c2ccc(Cl)c(Cl)c2)on1	HEK293 tox inconclusive, GLP1R inv ag 5.6µM
CNC(=O)c1cn(-c2ccc(Cl)cc2)c(=O)c2ccccc12	none
CCCCNC(=O)c1sc2nc(C)cc(COC)c2c1-n1cccc1	GLP1R inv ag 8.9µM
O=C1CCc2cc(S(=O)(=O)Nc3cccnc3)ccc2N1	none (no result: Tb PFK inh, HEK293 tox, Tb PGK inh, GLP1R ag, GLP1R inv ag)
CCCCN=C1NN=C(c2ccc3c(c2)OCCO3)CS1	GLP1R inv ag 8.9µM
CC(C)C(=O)NC(Nc1cccc2cccnc12)C(Cl)(Cl)Cl (stereo not given)	GLP1R inv ag inconclusive
COc1ccc2c(CNCCc3ccccc3)c(C(=O)O)n(Cc3cccc(F)c3)c2c1	none (no result: Tb PFK inh, GLP1R ag)
COc1ccc(CCN2C(=O)N(c3ccc(C)cc3)C(=O)C2CC(=O)Nc2ccc(F)cc2)cc1 (stereo not given)	GLP1R inv ag 7.94µM (no result: Tb PFK inh)
Cc1nc2sc(C(N)=O)c(N)c2c(-c2ccc(Br)cc2)c1C(=O)Nc1ccc(Cl)cc1	GLP1R inv ag inconclusive (no result: Tb PFK inh, GLP1R ag)
C=CCC1(CC=C)CCCN1C(=O)c1cc(COc2cccc(C(F)(F)F)c2)on1	GLP1R inv ag 10µM

Screening results as filed in PubChem.
